Data taken from the supplement of paper PMC4022240.
± gives the standard deviation.

Legend:
Experiment in all cases: peptide microarray binding signal (635 nm), min-max normalized on array (fraction of array maximum); higher = stronger binding
[1] = biological target: T1, HaloTag-ATRX ADD domain (163-292)
T1 chain: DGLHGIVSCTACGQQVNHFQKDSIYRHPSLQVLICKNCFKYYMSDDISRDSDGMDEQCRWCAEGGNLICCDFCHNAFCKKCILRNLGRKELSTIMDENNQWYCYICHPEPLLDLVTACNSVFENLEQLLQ
Experimental: (§1)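 Histone 13-mer peptides were synthesized as cellulose conjugates with a C-terminal 20-atom PEG linker and printed in triplicate on nitrocellulose. The sequence given is the unmodified backbone; PTMs (Kme1/2/3, Kac, Sph/Tph, Rme/Rme2a/Rme2s, Rcit) are listed in the label and the 'peptide modifications' condition. Slides were probed at 4 °C for 1 h with biotin-labelled (HQ)5-HaloTag reader fusions (ATRX-ADD, ING2-PHD) then streptavidin-Alexa647, or with rabbit histone antibodies then anti-rabbit Alexa647. The mean 635 nm signal of the triplicate spots was scaled 0-1 between the lowest and highest values on each array.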

[2] = biological target: HaloTag-ING2 PHD (mouse Ing2 200-280)
Experimental: as §1

[3] = biological target: anti-H3K4me3 antibody ab8580
Experimental: as §1

[4] = biological target: anti-H3K9me3 antibody ab8898
Experimental: as §1

[5] = peptide region: H2A 11-23, peptide modifications: H2AK15ac, binder concentration: 1:2,000 dilution
[6] = peptide region: H2A 11-23, peptide modifications: H2AK15ac, binder concentration: 1:10,000 dilution
[7] = peptide region: H2A 11-23, peptide modifications: H2AT16ph, binder concentration: 1:2,000 dilution
[8] = peptide region: H2A 11-23, peptide modifications: H2AT16ph, binder concentration: 1:10,000 dilution
[9] = peptide region: H2A 1-13, peptide modifications: H2AR3me2s, binder concentration: 1:2,000 dilution
[10] = peptide region: H2A 1-13, peptide modifications: H2AR3me2s, binder concentration: 1:10,000 dilution
[11] = peptide region: H2A 1-13, peptide modifications: H2AS1ph H2AR3me2s, binder concentration: 1:2,000 dilution
[12] = peptide region: H2A 1-13, peptide modifications: H2AS1ph H2AR3me2s, binder concentration: 1:10,000 dilution
[13] = peptide region: H2A 1-13, peptide modifications: H2AS1ph, binder concentration: 1:2,000 dilution
[14] = peptide region: H2A 1-13, peptide modifications: H2AS1ph, binder concentration: 1:10,000 dilution
[15] = peptide region: H2A 11-23, peptide modifications: H2AK13ac H2AK15ac H2AT16ph, binder concentration: 1:2,000 dilution
[16] = peptide region: H2A 11-23, peptide modifications: H2AK13ac H2AK15ac H2AT16ph, binder concentration: 1:10,000 dilution
[17] = peptide region: H2A 1-13, peptide modifications: H2AS1ph H2AK5ac, binder concentration: 1:2,000 dilution
[18] = peptide region: H2A 1-13, peptide modifications: H2AS1ph H2AK5ac, binder concentration: 1:10,000 dilution
[19] = peptide region: H2A 1-13, peptide modifications: H2AS1ph H2AK9ac, binder concentration: 1:2,000 dilution
[20] = peptide region: H2A 1-13, peptide modifications: H2AS1ph H2AR3cit, binder concentration: 1:2,000 dilution
[21] = peptide region: H2A 1-13, peptide modifications: H2AS1ph H2AR3cit, binder concentration: 1:10,000 dilution
[22] = peptide region: H2A 1-13, peptide modifications: H2AS1ph H2AR3me2a, binder concentration: 1:2,000 dilution
[23] = peptide region: H2A 1-13, peptide modifications: H2AS1ph H2AR3me2a, binder concentration: 1:10,000 dilution

B1: H2A 11-23 R A K A Kac T R S S R A G L (peptide)
chain: RAKAKTRSSRAGL
peptide microarray binding signal ([1]; peptide region: H2A 11-23, peptide modifications: H2AK15ac, binder concentration: 50 nM): 0.00502 ± 0.00053
peptide microarray binding signal ([1]; peptide region: H2A 11-23, peptide modifications: H2AK15ac, binder concentration: 500 nM): 0.00495 ± 0.00038
peptide microarray binding signal ([2]; peptide region: H2A 11-23, peptide modifications: H2AK15ac, binder concentration: 10 nM): 0.00388 ± 5.4e-05
peptide microarray binding signal ([2]; peptide region: H2A 11-23, peptide modifications: H2AK15ac, binder concentration: 100 nM): 0.0051 ± 0.00094
peptide microarray binding signal [3, 5]: 0.000321 ± 6.7e-06
peptide microarray binding signal [3, 6]: 0.00126 ± 4.3e-05
peptide microarray binding signal [4, 5]: 0.0004228 ± 4.1e-06
peptide microarray binding signal [4, 6]: 0.00121 ± 4.9e-05

B2: H2A 11-23 R A K A K Tph R S S R A G L (peptide)
chain: RAKAKTRSSRAGL
peptide microarray binding signal ([1]; peptide region: H2A 11-23, peptide modifications: H2AT16ph, binder concentration: 50 nM): 0.0047 ± 9.3e-05
peptide microarray binding signal ([1]; peptide region: H2A 11-23, peptide modifications: H2AT16ph, binder concentration: 500 nM): 0.00824 ± 0.00034
peptide microarray binding signal ([2]; peptide region: H2A 11-23, peptide modifications: H2AT16ph, binder concentration: 10 nM): 0.00364
peptide microarray binding signal ([2]; peptide region: H2A 11-23, peptide modifications: H2AT16ph, binder concentration: 100 nM): 0.00794 ± 0.00055
peptide microarray binding signal [3, 7]: 0.000472 ± 1.2e-05
peptide microarray binding signal [3, 8]: 0.000913
peptide microarray binding signal [4, 7]: 0.000347 ± 7e-06
peptide microarray binding signal [4, 8]: 0.000807 ± 1.5e-05

B3: H2A 1-13 S G Rme2s G K Q G G K A R A K (peptide)
chain: SGRGKQGGKARAK
peptide microarray binding signal ([1]; peptide region: H2A 1-13, peptide modifications: H2AR3me2s, binder concentration: 50 nM): 0.00696 ± 0.0016
peptide microarray binding signal ([1]; peptide region: H2A 1-13, peptide modifications: H2AR3me2s, binder concentration: 500 nM): 0.0101 ± 0.00014
peptide microarray binding signal ([2]; peptide region: H2A 1-13, peptide modifications: H2AR3me2s, binder concentration: 10 nM): 0.00519 ± 0.00018
peptide microarray binding signal ([2]; peptide region: H2A 1-13, peptide modifications: H2AR3me2s, binder concentration: 100 nM): 0.00893 ± 0.00025
peptide microarray binding signal [3, 9]: 0.00108 ± 4.1e-05
peptide microarray binding signal [3, 10]: 0.00183 ± 9.6e-05
peptide microarray binding signal [4, 9]: 0.000755 ± 7.7e-05
peptide microarray binding signal [4, 10]: 0.000923 ± 2.5e-05

B4: H2A 1-13 Sph G Rme2s G K Q G G K A R A K (peptide)
chain: SGRGKQGGKARAK
peptide microarray binding signal ([1]; peptide region: H2A 1-13, peptide modifications: H2AS1ph H2AR3me2s, binder concentration: 50 nM): 0.00357 ± 5.8e-05
peptide microarray binding signal ([1]; peptide region: H2A 1-13, peptide modifications: H2AS1ph H2AR3me2s, binder concentration: 500 nM): 0.00752 ± 0.00025
peptide microarray binding signal ([2]; peptide region: H2A 1-13, peptide modifications: H2AS1ph H2AR3me2s, binder concentration: 10 nM): 0.00257 ± 5e-05
peptide microarray binding signal ([2]; peptide region: H2A 1-13, peptide modifications: H2AS1ph H2AR3me2s, binder concentration: 100 nM): 0.00482 ± 0.0003
peptide microarray binding signal [3, 11]: 0.000378 ± 3.9e-06
peptide microarray binding signal [3, 12]: 0.000571
peptide microarray binding signal [4, 11]: 0.000317 ± 9.6e-06
peptide microarray binding signal [4, 12]: 0.000577 ± 6.2e-06

B5: H2A 1-13 Sph G R G K Q G G K A R A K (peptide)
chain: SGRGKQGGKARAK
peptide microarray binding signal ([1]; peptide region: H2A 1-13, peptide modifications: H2AS1ph, binder concentration: 50 nM): 0.00235 ± 3.8e-05
peptide microarray binding signal ([1]; peptide region: H2A 1-13, peptide modifications: H2AS1ph, binder concentration: 500 nM): 0.00462 ± 0.00011
peptide microarray binding signal ([2]; peptide region: H2A 1-13, peptide modifications: H2AS1ph, binder concentration: 10 nM): 0.002148 ± 1.2e-05
peptide microarray binding signal ([2]; peptide region: H2A 1-13, peptide modifications: H2AS1ph, binder concentration: 100 nM): 0.00312 ± 0.00029
peptide microarray binding signal [3, 13]: 0.000208 ± 2.2e-06
peptide microarray binding signal [3, 14]: 0.000342 ± 3.8e-06
peptide microarray binding signal [4, 13]: 0.000166 ± 3.6e-06
peptide microarray binding signal [4, 14]: 0.000231 ± 2.6e-06

B6: H2A 11-23 R A Kac A Kac Tph R S S R A G L (peptide)
chain: RAKAKTRSSRAGL
peptide microarray binding signal ([1]; peptide region: H2A 11-23, peptide modifications: H2AK13ac H2AK15ac H2AT16ph, binder concentration: 50 nM): 0.0063 ± 0.00011
peptide microarray binding signal ([1]; peptide region: H2A 11-23, peptide modifications: H2AK13ac H2AK15ac H2AT16ph, binder concentration: 500 nM): 0.0115 ± 0.00047
peptide microarray binding signal ([2]; peptide region: H2A 11-23, peptide modifications: H2AK13ac H2AK15ac H2AT16ph, binder concentration: 10 nM): 0.01009 ± 7e-05
peptide microarray binding signal ([2]; peptide region: H2A 11-23, peptide modifications: H2AK13ac H2AK15ac H2AT16ph, binder concentration: 100 nM): 0.0109 ± 0.00022
peptide microarray binding signal [3, 15]: 0.001265 ± 1e-05
peptide microarray binding signal [3, 16]: 0.00297 ± 7.6e-05
peptide microarray binding signal [4, 15]: 0.00107 ± 7.3e-05
peptide microarray binding signal [4, 16]: 0.00179 ± 3.4e-05

B7: H2A 1-13 Sph G R G Kac Q G G K A R A K (peptide)
chain: SGRGKQGGKARAK
peptide microarray binding signal ([1]; peptide region: H2A 1-13, peptide modifications: H2AS1ph H2AK5ac, binder concentration: 50 nM): 0.00298 ± 3.8e-05
peptide microarray binding signal ([1]; peptide region: H2A 1-13, peptide modifications: H2AS1ph H2AK5ac, binder concentration: 500 nM): 0.00752 ± 0.00011
peptide microarray binding signal ([2]; peptide region: H2A 1-13, peptide modifications: H2AS1ph H2AK5ac, binder concentration: 10 nM): 0.00292 ± 9.7e-05
peptide microarray binding signal ([2]; peptide region: H2A 1-13, peptide modifications: H2AS1ph H2AK5ac, binder concentration: 100 nM): 0.00276 ± 0.00011
peptide microarray binding signal [3, 17]: 0.000264 ± 5.6e-06
peptide microarray binding signal [3, 18]: 0.000685 ± 7.2e-06
peptide microarray binding signal [4, 17]: 0.000257 ± 2.7e-06
peptide microarray binding signal [4, 18]: 0.000577 ± 6.2e-06

B8: H2A 1-13 Sph G R G K Q G G Kac A R A K (peptide)
chain: SGRGKQGGKARAK
peptide microarray binding signal ([1]; peptide region: H2A 1-13, peptide modifications: H2AS1ph H2AK9ac, binder concentration: 500 nM): 0.005476 ± 3.5e-05
peptide microarray binding signal ([2]; peptide region: H2A 1-13, peptide modifications: H2AS1ph H2AK9ac, binder concentration: 100 nM): 0.00354 ± 0.00045
peptide microarray binding signal [3, 19]: 0.000208 ± 2.2e-06
peptide microarray binding signal [4, 19]: 0.000121 ± 1.3e-06

B9: H2A 1-13 Sph G Rcit G K Q G G K A R A K (peptide)
chain: SGRGKQGGKARAK
peptide microarray binding signal ([1]; peptide region: H2A 1-13, peptide modifications: H2AS1ph H2AR3cit, binder concentration: 50 nM): 0.00392 ± 8.1e-05
peptide microarray binding signal ([1]; peptide region: H2A 1-13, peptide modifications: H2AS1ph H2AR3cit, binder concentration: 500 nM): 0.00486 ± 5.6e-05
peptide microarray binding signal ([2]; peptide region: H2A 1-13, peptide modifications: H2AS1ph H2AR3cit, binder concentration: 10 nM): 0.00167 ± 3e-05
peptide microarray binding signal ([2]; peptide region: H2A 1-13, peptide modifications: H2AS1ph H2AR3cit, binder concentration: 100 nM): 0.00283 ± 0.0002
peptide microarray binding signal [3, 20]: 0.000472 ± 2.6e-05
peptide microarray binding signal [3, 21]: 0.000514 ± 1.1e-05
peptide microarray binding signal [4, 20]: 0.000272 ± 4.9e-06
peptide microarray binding signal [4, 21]: 0.000692 ± 7.3e-06

B10: H2A 1-13 Sph G Rme2a G K Q G G K A R A K (peptide)
chain: SGRGKQGGKARAK
peptide microarray binding signal ([1]; peptide region: H2A 1-13, peptide modifications: H2AS1ph H2AR3me2a, binder concentration: 50 nM): 0.00235 ± 9e-05
peptide microarray binding signal ([1]; peptide region: H2A 1-13, peptide modifications: H2AS1ph H2AR3me2a, binder concentration: 500 nM): 0.00381 ± 0.00015
peptide microarray binding signal ([2]; peptide region: H2A 1-13, peptide modifications: H2AS1ph H2AR3me2a, binder concentration: 10 nM): 0.003223 ± 1.8e-05
peptide microarray binding signal ([2]; peptide region: H2A 1-13, peptide modifications: H2AS1ph H2AR3me2a, binder concentration: 100 nM): 0.00206 ± 4.1e-05
peptide microarray binding signal [3, 22]: 0.000472 ± 1.2e-05
peptide microarray binding signal [3, 23]: 0.000685 ± 7.2e-06
peptide microarray binding signal [4, 22]: 0.000332 ± 3.4e-06
peptide microarray binding signal [4, 23]: 0.000577 ± 6.2e-06
